Structures are written as SMILES. Potency and affinity values are given separately. The source made the active and inactive calls.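 How the source made its calls: active means fitted half-maximal dose no more than twice the top valid tested dose, for compounds that lower signal; inconclusive means fit invalid, or curve flat with activity between -70 and -30; inactive means potency past limit, curve flat within ±30, or signal increasing.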

In this test the target is NAD-dependent protein deacylase sirtuin-5, mitochondrial (Homo sapiens) (UniProt Q9NXA8). The experiment in a line: SIRT5 deacylase inhibitors, dose response, biochemical, fluorescence imaging, cherry-pick, set 6 (AID 720597).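 Further: lower AMC signal can also come from blocking the trypsin step.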 The settings on record: Purified SirT5, succinyl-peptide-AMC/trypsin fluorescence; series mostly up to 15 µM.
Sequence of NAD-dependent protein deacylase sirtuin-5, mitochondrial (Homo sapiens) (Q9NXA8 whole entry, looked up): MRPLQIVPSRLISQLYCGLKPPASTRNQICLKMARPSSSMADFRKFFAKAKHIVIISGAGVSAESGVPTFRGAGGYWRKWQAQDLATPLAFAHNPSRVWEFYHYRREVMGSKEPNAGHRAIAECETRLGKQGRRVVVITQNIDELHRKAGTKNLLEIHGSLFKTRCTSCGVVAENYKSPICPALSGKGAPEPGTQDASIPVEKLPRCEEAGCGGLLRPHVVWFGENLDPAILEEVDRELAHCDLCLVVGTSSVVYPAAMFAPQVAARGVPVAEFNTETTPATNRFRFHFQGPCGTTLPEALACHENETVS
For the compound `C[C@H](CO)N1C[C@H](C)[C@@H](CN(C)Cc2ccc(C(F)(F)F)cc2)OCCCC[C@H](C)Oc2ccc(NS(=O)(=O)c3ccc(F)cc3)cc2C1=O`, the call was inactive.

Turning to `C[C@H]1CN([C@@H](C)CO)C(=O)CCCn2cc(nn2)CO[C@H]1CN(C)Cc1ccccc1`, the call was inactive.

As to `C[C@@H]1CN([C@H](C)CO)S(=O)(=O)c2ccc(C#Cc3ccc(F)cc3)cc2O[C@H]1CN(C)C(=O)NC1CCCCC1`, the result was inactive.

For the compound `CC1C(=O)N2CCCc3cc(S(=O)(=O)N4CCCC4)cc1c32` (stereo not given), the compound was called inactive.

As for `C[C@H]1CN([C@@H](C)CO)C(=O)c2cccc(NC(=O)CCCCCC(=O)Nc3ccccc3N)c2O[C@@H]1CN(C)Cc1ccc(Oc2ccccc2)cc1`, the outcome was inactive.

With `COc1ccc(S(=O)(=O)Nc2ccc3c(c2)C(=O)N([C@H](C)CO)C[C@@H](C)[C@@H](CN(C)Cc2ccc(C(F)(F)F)cc2)OCCCC[C@H](C)O3)cc1`, the compound was classed as inactive.

Regarding `C[C@@H]1CN([C@@H](C)CO)C(=O)Cc2cc(NS(=O)(=O)c3ccc(F)cc3)ccc2O[C@H]1CN(C)Cc1ccc(C(F)(F)F)cc1`, the compound was called inactive.

In the case of `COc1ccc(S(=O)(=O)N(C)C[C@@H]2OCCCC[C@@H](C)Oc3ccc(NS(=O)(=O)c4ccc(F)cc4)cc3C(=O)N([C@@H](C)CO)C[C@@H]2C)cc1`, the compound was classed as inactive.

`COc1ccc(S(=O)(=O)N(C)C[C@@H]2OCCCC[C@H](C)Oc3ccc(NS(=O)(=O)c4ccc(Cl)cc4)cc3C(=O)N([C@@H](C)CO)C[C@H]2C)cc1`: the result was inactive.

On to `C[C@H](CO)N1C[C@H](C)[C@H](CN(C)Cc2cccc(F)c2)Oc2ncc(C#C[C@@H](C)O)cc2C1=O`, for which the call was inactive.

The record behind these values is PubChem BioAssay AID720597 (Broad Institute, 2013).
